Compound activity: PubChem BioAssay, The Scripps Research Institute Molecular Screening Center
In the library only some 3.5% were active in any assay of this set; here they are far more common.
MITF inh: MITF inhibitors, primary screen, biochemical, AlphaScreen, human | Microphthalmia-associated transcription factor (Homo sapiens), O75030 | AlphaScreen MITF homodimerization, bead proximity signal | inhibition, % at 2.6 µM | actives 0.91% (n = 650,000); in the data active = inhibition above about 50%;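 note: 0% = vehicle wells with protein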
GPR151 ag: activators of human GPR151, primary screen, cell-based, PathHunter beta-arrestin, luminescence. PathHunter beta-arrestin GPR151 cells. AID 1508602, 2020. actives 1% (n = 650,000). activation, % at 11.2 µM; in the data active = activation above about 4.9%;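 note: 0% = median of compound wells and 100% = cells with positive control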
Target sequence (Q8TDV0 whole entry, looked up): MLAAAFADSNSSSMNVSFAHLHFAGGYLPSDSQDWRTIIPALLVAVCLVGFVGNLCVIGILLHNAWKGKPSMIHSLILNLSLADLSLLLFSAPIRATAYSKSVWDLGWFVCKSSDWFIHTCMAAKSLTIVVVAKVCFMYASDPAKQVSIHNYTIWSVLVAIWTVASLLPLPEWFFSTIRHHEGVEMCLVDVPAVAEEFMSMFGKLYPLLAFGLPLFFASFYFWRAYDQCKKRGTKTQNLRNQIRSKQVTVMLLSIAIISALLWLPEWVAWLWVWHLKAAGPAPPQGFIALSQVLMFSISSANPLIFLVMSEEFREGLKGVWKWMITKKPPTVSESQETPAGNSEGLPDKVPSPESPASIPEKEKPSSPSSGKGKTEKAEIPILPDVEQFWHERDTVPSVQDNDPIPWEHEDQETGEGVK
FBW7 activator: FBW7 E3 ligase activators, primary screen, biochemical, AlphaScreen, human | F-box/WD repeat-containing protein 7 (Homo sapiens), Q969H0 | AlphaScreen FBW7–phospho-cyclin E peptide binding, activator screen | normalized activity (activation), % at 26.1 µM | actives 0.13% (n = 650,000) | AID 1259310, 2017; in the data active = normalized activity above about 1.9%;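 note: purified mutant Fbw7 with reduced substrate affinity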
TEAD-YAP inh: TEAD-YAP interaction inhibition, primary screen, TEAD-YAP interaction inhibitor project, luminescence, HEK-TIYL cells. AID 1259422, 2018. TEAD-Gal4/YAP UAS-luciferase luminescence. actives 1.4% (n = 640,000). inhibition, % at 9.12 µM; in the data active = inhibition above about 32%;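 note: 0% = median of test compound wells and 100% = reference inhibitor wells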
* marks the source's active call; other numbers are inactive results; . = no result given; ! = not active in a repeat.

SMILES	MITF inh	GPR151 ag	FBW7 activator	TEAD-YAP inh
O=C1C(NC2CCCC2)=C(N2CCOCC2)C(=O)c2ccccc21	27.0	-3.0	-0.1	79.2*
COc1ccc(-c2nc(C(N)=O)c3[nH]c(=O)n(-c4ccc(F)cc4)c3n2)cc1O	16.5	0.7	0.8	54.1*
OCc1ccc(-c2cnc3ccc(NCc4cccs4)nn23)cc1	-8.4	-1.1	0.1	35.0*
CC1CCCCN1Cc1c(C#N)c2ccccc2n1C (stereo unspecified)	-13.5	2.5	-0.3	-1.1
COc1cccc(CN2CCN(C(=O)c3ccc(F)cc3)CC2)c1OC	32.4	3.5	-0.1	4.5
COc1ccc(-c2cnc3ccc(NCCc4ccccn4)nn23)cc1	-9.3	-0.2	-0.1	36.0*
Cc1ncn(-c2ccc(Nc3nccc(Nc4cccnc4)n3)cc2)n1	8.3	0.2	0.1	5.8
CC1=Nc2cc(C(=O)NCCN(C)C)ccc2Sc2ccc(Br)cc21	10.0	-0.6	-0.3	60.0*
COc1ccc(S(=O)(=O)N/N=C(/C)c2ccc(Cl)cc2)cc1	-6.7	-0.4	-0.1	-6.5
CCOC(=O)CNC(=O)c1sc2nc(C)nc(N(C)c3ccc(C(C)C)cc3)c2c1C	14.8	1.0	2.3*	0.3
COc1ccc2cc3c(N)nn(C(=O)Cc4c[nH]c5ccccc45)c3nc2c1	4.8	-0.1	-0.1	74.7*
Nc1ncnc(N/N=C/c2ccc(O)cc2)c1[N+](=O)[O-]	-1.9	-2.9	-0.1	67.9*
O=C1CCCN1CCn1cnc2c(Nc3ccc(Oc4ccccc4)cc3)nc(-c3csc4ccccc34)nc21	4.5	-0.3	0.1	-17.4
CCc1cc(-c2nc(N)ncc2-c2ccc(Br)cc2)c(O)cc1OC	1.3	-0.3	0.0	-3.1
c1ccc(-c2cc(N3CCc4ccccc4C3)nc(-c3ccccn3)n2)nc1	84.6*	0.9	-1.0	68.9*
CC1=C(C(=O)Nc2ccc(Br)cn2)C(c2ccsc2)C2=C(CC(C)(C)CC2=O)N1 (stereo unspecified)	-0.5	1.2	0.2	52.0*
Cc1cc(C)cc(N(CC(=O)NC2CCCCC2)C(=O)CCC(=O)Nc2nccs2)c1	5.1	1.5	0.2	7.7
Cc1cnc(Nc2ccc(C(F)(F)F)cc2)nc1NCc1cccc(C(F)(F)F)c1	-21.6	-2.0	0.0	11.1
Cc1cc(C(=O)CCl)c(C)n1-c1ccc(Cl)cc1	11.4	0.8	0.0	13.5
O=C(Nc1ccc(Br)cc1)c1ccc(F)c(S(=O)(=O)NCC2CCCO2)c1 (stereo unspecified)	0.9	0.6	-0.1	50.1*
Cc1ccc(CN2C(=O)C3C(C(=O)Nc4ccc(F)cc4)C4(C)C=CC3(O4)C2C(=O)NC2CCCCC2)cc1 (stereo unspecified)	8.2	0.5	0.0	8.2
CCCNCC(O)COC(c1ccccc1)c1ccccc1 (stereo unspecified)	16.9	0.7	-0.3	-0.9
CC(=O)Nc1cccc(Oc2ccc3c(c2)C(=O)N(c2cccc(Cl)c2)C3=O)c1	-6.5	-5.7	0.0	80.1*
Cc1ccc(C(=O)Nc2ccc(OCC(=O)O)cc2)cc1	7.8	0.0	-0.1	37.0*
CN1CCN(C(=S)NC(=O)c2ccc(Br)o2)CC1	-20.1	0.8	-0.1	-3.7
SMILES	MITF inh	GPR151 ag	FBW7 activator	TEAD-YAP inh
CCOc1ccc2[nH]cc(C(=O)NCCN)c(=O)c2c1	-8.5	-1.8	0.1	-10.6
O=C(O)C1CCCCC1C(=O)Nc1ccc(Oc2cccc3ccccc23)cc1 (stereo unspecified)	6.4	-0.2	-0.1	71.5*
c1cc(-n2cnc3c(NC4CC4)nc(NCCN4CCOCC4)nc32)cs1	13.9	1.0	0.3	41.0*
CC(C)OC(=O)CSC1=C(C#N)C(c2ccccc2)CC(=O)N1 (stereo unspecified)	-7.2	0.9	-0.1	62.1*
Cc1c(C(=O)OCCOC(C)C)[nH]c2c1C(=O)CC(c1cccs1)C2 (stereo unspecified)	-8.5	0.8	-0.2	50.5*
COc1ccc(NC(=O)c2ccc3c(=O)n(-c4cccc(C(F)(F)F)c4)c(=S)[nH]c3c2)cc1Cl	11.2	-0.2	0.1	6.2
Clc1nc2ncccc2nc1-c1ccccc1	-7.2	0.6	0.0	40.7*
O=C(NCc1ccccc1)c1ccc(-c2ccc(N3CCOCC3)nc2)s1	11.8	-0.2	0.2	11.1
O=C(Nc1ccc(Br)cc1)c1cccc2c1C(=O)c1ccccc1-2	6.1	-0.3	0.0	-4.4
CC1=C(C(=O)Nc2ccccc2)C(c2ccc(C(C)C)cc2)n2ncnc2N1 (stereo unspecified)	7.8	-1.1	0.3	-7.3
COc1ccc(C2=CC(=O)Nc3ccccc3S2)cc1	9.7	-1.0	0.7	-45.7
CCc1ccc(C2C(C#N)=C(N)N(N(C)C)C3=C2C(=O)CC(C)(C)C3)cc1 (stereo unspecified)	8.2	3.7	0.1	3.4
COc1ccc(C(=O)N2CCN(Cc3ccc(SC)cc3)CC2)cc1	36.6	-1.7	-0.1	42.8*
COc1ccccc1C(=O)NNC(=O)c1cccc(O)c1	0.3	-2.5	0.0	79.2*
Cc1ccc2nc(Nc3cccc(C(=O)Nc4ccc(O)cc4)c3)nc(-c3ccccc3)c2c1	14.6	-0.1	0.3	50.2*
CC(C)c1nc(C#N)c(N/N=C/c2cccc(Br)c2)o1	-0.2	0.6	-0.2	-16.3
COc1c2occc2cc2ccc(=O)oc12	1.5	-0.8	2.0*!	-2.1
Cc1cc(-c2nc(Nc3ccc(-n4cnc(N5CCOCC5)n4)cc3)ncc2Cl)no1	10.6	1.5	-0.5	39.2*
CC(=O)c1ccc(S(=O)(=O)N(C2=NCCCS2)c2ccc(F)cc2)cc1	-14.0	-0.4	0.0	-7.8
CCOC(=O)c1c(C)c(C(=O)Nc2ccc(OC)cc2OC)c(C)n1CC	-5.8	-0.7	-0.3	45.7*
CCOC(=O)c1c(/N=c2\oc3c(OC)cccc3cc2C(=O)Nc2ccc(OC)cc2)sc2c1CCCC2	-11.9	1.8	0.1	36.2*
c1ccc(CNc2ncnc3ccccc23)cc1	-11.5	-0.5	-0.3	51.4*
COC(=O)c1cn(NC(=O)c2cccnc2Cl)c(=O)c2ccccc12	0.1	-1.4	-0.1	-2.0
CCC1=C[C@@H]2CN(C1)Cc1c([nH]c3ccccc13)[C@@](C(=O)OC)(c1cc3c(cc1OC)N(C)[C@H]1[C@@](O)(C(=O)OC)[C@H](OC(C)=O)[C@]4(CC)C=CCN5CC[C@]31[C@@H]54)C2	19.0	-0.5	0.0	65.3*
CCn1c(SCC(=O)Nc2ccc(C(C)=O)cc2)nnc1-c1ccco1	3.6	0.4	0.0	21.2
O=C(/C=C/Nc1ccccc1Br)c1ccccc1	9.3	-5.8	-0.3	82.7*
CC(=O)OC[C@H]1O[C@H](C/C=N/O[C@@H](C)c2cn([C@H](CO)Cc3ccccc3)nn2)C=C[C@@H]1OC(C)=O	14.7	0.8	-0.1	.
Cc1ccc(C(=O)/C=C/Nc2cccc(Cl)c2C)o1	10.2	-0.3	-0.1	-13.4
